This is an account of results in PubChem BioAssay (NCI).

Compounds without any hit were thinned out: in the full panel of roughly 83,000, 20% have a hit.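 Single-dose data. Exposure time 48 hours. Values below 10 considered active.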 Unmarked numbers belong to inactive results. The source made the active and inactive calls.

The experiment deals with MDA-MB-468 breast. Kind of experiment: NCI-60 one-dose screen, 48 h (100 = growth as untreated, 0 = no growth, -100 = all killed). Particulars: 10 µM unless noted.
With `CCCCN1CCCC[C@@H]1C(=O)N[C@H](C(=O)N(C)[C@H](CCc1nc(C(=O)N[C@@H](Cc2ccccc2)C[C@H](C)C(=O)OC)cs1)C(C)C)[C@@H](C)CC`, the growth is -1.75% (active).

For the molecule `O=S(=O)(c1ccc(Cl)cc1)C(Cl)(Cl)Cl`, the growth is -20.4% (active).

Turning to `C[C@]12C[C@H](O)[C@H]3[C@@H](CCC4=CC(=O)CC[C@@]43C)[C@@H]1CC[C@@H]2O`, the growth was 99.7%.

Turning to `CCCC(=O)O[C@@H]1C[C@H]2C[C@@H](O[C@@H]3O[C@@H](C)[C@@H](O)[C@@H](O)[C@H]3OC)C[C@@H](C[C@@H](C)/C=C/C=C\C[C@@H]3O[C@@H](C[C@@H]3C)[C@@H](O)C[C@H]3C[C@@]1(O)C(=O)O3)O2`, the growth is -6.3% (active).

For `COc1ccc(/C=C\c2cc(OC)c(OC)c(OC)c2)cc1NC(=O)/C=C/c1cc(OC)c(OC)c(OC)c1`, the growth is 16.5%.

Consider `CCOP(=O)(Nc1ccc2c(c1)/C(=N/NC(N)=S)c1ccccc1-2)OCC`, for which the growth was 86%.

Consider `CC1=C(CCCNS(C)(=O)=O)C2=C(C)C3(CC3)[C@@](C)(O)C(=O)C2=C1`, for which the growth was -80.9% (active).

As to `COc1cccc2c1c(C(=O)C(=O)Nc1cc(C)no1)cn2Cc1ccc(F)cc1`, the growth is 48.4%.

In the case of `O=[N+]([O-])c1cc[n+]([O-])c2ccccc12`, the growth was -60.4% (active).

On to `CCCC[C@H](NC(=O)[C@H]1CCCCN1C)C(=O)N(C)[C@H](C[C@@H](OC(C)=O)c1nc(C(=O)N[C@@H](Cc2ccccc2)C[C@H](C)C(=O)OCC)cs1)C(C)C`, for which the growth is 31.2%.

`COc1ccc(C2=NN(c3ccccc3)C(c3sc(N(CCCl)CCCl)nc3Cl)C2)cc1` (stereo not given): the growth is 69.3%.

Take `C[C@]12CC[C@H]3[C@@H](C[C@@H]4N=C(c5ccc(O)cc5)S[C@@]45C[C@H](O)CC[C@]35C)[C@@H]1CC[C@@H]2O`: the growth is 81%.

On to `CC(=O)Oc1ccc(Cl)cc1`, for which the growth was 93.6%.

With `CC(=O)Nc1ccc(C=C2C(=O)NC(=O)NC2=O)cc1`, the growth is 115%.

On to `CCCc1cc(O)c2c3c(c(=O)oc2c1)CN(C)CC3`, for which the growth is -3.7% (active).

`C=CC1CN2CCC1CC2C(O)c1ccnc2ccccc12` (stereo not given): the growth is 107%.

With `COc1ccc(N(CC(=O)NCCC[Te]c2ccccc2)C(=O)c2ccccc2)cc1`, the growth was 97.2%.

As to `ClCCN(CCCl)c1nc(Cl)c(C2CC(c3ccccc3)=NN2c2cc(Cl)cc(Cl)c2)s1` (stereo not given), the growth was 111%.

As to `CNC(=O)O/N=C(\SC)C(=O)N(C)C`, the growth is 116%.

For the molecule `COC12CC3(C)C(C4=CC(=O)OC4)CCC3(O)C3CCC4=CC(=O)CCC4(CO1)C32` (stereo not given), the growth was 101%.

With `CC1=C2C(=O)[C@H]3[C@@H](CC=C4C[C@@H](O)CC[C@@]43C)[C@@H]2CC[C@]12O[C@@H]1C[C@H](C)CN[C@H]1[C@H]2C`, the growth was 85.6%.

As to `COc1cc2ncnc(Nc3ccc(F)c(Cl)c3)c2cc1OCC(=O)N1CCN(C)CC1`, the growth was -32.4% (active).

As to `O=C1C(=Cc2cn(Cc3ccccc3)c3ccccc23)C(=O)N(Cc2ccccc2)C(=O)N1Cc1ccccc1`, the growth is -71.8% (active).

Regarding `O=C(N/N=C\c1ccc(N(CCCl)CCCl)cc1)c1cccc([N+](=O)[O-])c1`, the growth was 68.1%.

Consider `O=[N+]([O-])c1ccc(OP(=O)(CCl)N(CCCl)CCCl)cc1` (stereo not given), for which the growth was 101%.

With `O=C(O)c1ccc([S-])cc1.[Au+].c1ccc(CN2[CH-]N(Cc3ccccc3)C(c3ccccc3)=C2c2ccccc2)cc1`, the growth is -63.2% (active).

Turning to `O=S(=O)(Cl)c1ccccc1` (tested in a mixture with another compound), the growth was 98.6%.

Consider `O=C(CBr)Nc1ccccc1`, for which the growth was 108%.

As to `O=C1NC(=O)C(CN2C(=O)C3(c4ccccc42)[C@H](Cl)C(=O)N3c2ccccc2)C(=O)N1` (stereo not given in full), the growth is -23.1% (active).

For the molecule `CC(=O)[C@H]1CC[C@H]2[C@@H]3CC[C@H]4C[C@H](N)CC[C@]4(C)[C@H]3CC[C@]12C`, the growth was 64.1%.

On to `CC[PH+](CC)CC.O=COC1OC([S-])C(OC=O)C(OC=O)C1OC=O.[Au+]` (stereo not given), for which the growth was -78.8% (active).

For `Cc1ccc(NC(=O)CBr)cc1`, the growth was 98.5%.

Consider `CCN1C(=O)C(=C/C=C/c2ccccc2)C(=O)N(CC)C1=O`, for which the growth is 93.1%.

For `O=C(NCCNC(=O)c1ccc([As](O)O)cc1)c1ccc([As](O)O)cc1`, the growth is 82.2%.

Take `O=C(NC1=NCC[Se]1)c1ccccc1O`: the growth is 93.1%.

Turning to `CNCc1cccnc1`, the growth was 110%.

As to `COc1cc(NCCCN=C(N)N)c2ncccc2c1`, the growth was -37.1% (active).

For `Cc1nnc([S-])s1.[Au+].c1ccc([PH+](c2ccccc2)c2ccccc2)cc1`, the growth was -68.6% (active).

On to `COC(=O)CCc1c[nH]c2ccc(N(CCCl)CCCl)cc12`, for which the growth is 8.73% (active).

For the molecule `O=C(NC(Cl)=C(Cl)Cl)P(=O)(c1ccccc1)c1ccccc1`, the growth was 101%.
